Values joined by “and” are separate entries in the source; they are usually repeats but may differ in a detail not shown here. Equal values may be shown once. The campaign covered roughly 5,500 compounds. About 2,000 (36%) were called active. Roughly 18% stayed inconclusive and do not appear here. Cut-off read from the data, not from the text of the source: active = normalized growth mostly below about 0.91 (no sharp cut-off); inconclusive = no clear call, values can overlap the other calls; inactive = mostly above about 0.92. Some of the results follow.
Assay: chemical genetic growth profiling, strain panel (AID 1159580);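 note: tested at 20 µM; growth read once vehicle control cultures reached saturation at 30 °C; 1 = growth at the plate median or of vehicle wells; lower values mean less growth of the strain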
Conditions: growth OD
[1] = S. cerevisiae deletion strains, locus YAL013W, strain DEP1, stronger effect = lower value
[2] = S. cerevisiae deletion strains, locus YBR229C, strain ROT2, stronger effect = lower value
[3] = S. cerevisiae deletion strains, locus YDL101C, strain DUN1, stronger effect = lower value
[4] = S. cerevisiae deletion strains, locus YDR150W, strain NUM1, stronger effect = lower value
[5] = S. cerevisiae deletion strains, locus YEL061C, strain CIN8, stronger effect = lower value
[6] = S. cerevisiae deletion strains, locus YGR078C, strain PAC10, stronger effect = lower value
[7] = S. cerevisiae deletion strains, locus YHR030C, strain SLT2, stronger effect = lower value
[8] = S. cerevisiae deletion strains, locus YHR087W, strain rtc3, stronger effect = lower value
[9] = S. cerevisiae deletion strains, locus YJR043C, strain POL32, stronger effect = lower value
[10] = S. cerevisiae deletion strains, locus YJR075W, strain HOC1, stronger effect = lower value
[11] = S. cerevisiae deletion strains, locus YLR039C, strain RIC1, stronger effect = lower value
[12] = S. cerevisiae deletion strains, locus YLR058C, strain SHM2 (second series), stronger effect = lower value
[13] = S. cerevisiae deletion strains, locus YLR085C, strain ARP6, stronger effect = lower value
[14] = S. cerevisiae deletion strains, locus YLR262C, strain YPT6, stronger effect = lower value
[15] = S. cerevisiae deletion strains, locus YML094W, strain GIM5, stronger effect = lower value
[16] = S. cerevisiae deletion strains, locus YMR219W, strain ESC1, stronger effect = lower value
[17] = S. cerevisiae deletion strains, locus YMR263W, strain SAP30, stronger effect = lower value
[18] = S. cerevisiae deletion strains, locus YNL153C, strain GIM3, stronger effect = lower value
[19] = S. cerevisiae deletion strains, locus YNL298W, strain CLA4 (second series), stronger effect = lower value
[20] = S. cerevisiae deletion strains, locus YNL322C, strain KRE1, stronger effect = lower value
[21] = S. cerevisiae deletion strains, locus YNR030W, strain Alg12, stronger effect = lower value
[22] = S. cerevisiae deletion strains, locus YOL006C, strain TOP1, stronger effect = lower value
[23] = S. cerevisiae deletion strains, locus YPL055C, strain LGE1, stronger effect = lower value
[24] = S. cerevisiae deletion strains, locus YPL241C, strain CIN2, stronger effect = lower value
[25] = S. cerevisiae deletion strains, locus YPR135W, strain CTF4, stronger effect = lower value

Measured: normalized growth

CSC(=Nc1ccc(C(C)C)cc1)NC#N
inactive: [1] 0.993 | [2] 0.978 | [3] 1.02 | [4] 0.916 | [5] 1 | [6] 0.98 | [7] 0.88 | [8] 0.97 | S. cerevisiae deletion strains, locus YJL187C, strain SWE1, stronger effect = lower value 0.981 | [9] 0.982 | [10] 0.936 | [11] 0.971 | [12] 0.955 | [13] 0.86 | [14] 0.943 | [15] 1.04 | [16] 0.97 | [17] 0.978 | S. cerevisiae deletion strains, locus YNL128W, strain TEP1, stronger effect = lower value 0.965 | [18] 1 | [19] 0.947 | [20] 0.986 | [21] 0.988 | [22] 0.839 | [23] 0.985 | [24] 0.908 | [25] 0.855

O=C(c1ccc(Cl)cc1)N1CCN(c2ccc(C(F)(F)F)cn2)CC1
active: [2] 0.824 | [5] 0.8 | S. cerevisiae deletion strains, locus YGR229C, strain SMI1, stronger effect = lower value 0.551 | [7] 0.0888 and 0.729 | [10] 1.11 [resistant] | [13] 0.436 | S. cerevisiae deletion strains, locus YLR113W, strain HOG1, stronger effect = lower value 0.813 | [15] 0.802 | S. cerevisiae deletion strains, locus YMR307W, strain GAS1, stronger effect = lower value 0.272 | [18] 0.911 | [19] 0.563 | [21] 0.861 | [22] 0.661 | S. cerevisiae deletion strains, locus YPL256C, strain CLN2, stronger effect = lower value 0.8 | S. cerevisiae strains, strain wild type, stronger effect = lower value 0.862
inactive: [1] 0.934 | S. cerevisiae deletion strains, locus YAR019C, strain CDC15, stronger effect = lower value 0.973 | S. cerevisiae deletion strains, locus YBL105C, strain PKC1, stronger effect = lower value 0.992 | S. cerevisiae deletion strains, locus YBR135W, strain CKS1, stronger effect = lower value 0.997 | S. cerevisiae deletion strains, locus YBR136W, strain MEC1, stronger effect = lower value 0.988 | S. cerevisiae deletion strains, locus YBR160W, strain CDC28, stronger effect = lower value 0.973 | S. cerevisiae deletion strains, locus YDL017W, strain CDC7, stronger effect = lower value 0.995 | S. cerevisiae deletion strains, locus YDL028C, strain MPS1, stronger effect = lower value 0.968 | [3] 0.986 and 0.988 | S. cerevisiae deletion strains, locus YDL108W, strain KIN28, stronger effect = lower value 0.979 | S. cerevisiae deletion strains, locus YDL132W, strain cdc53, stronger effect = lower value 0.988 | S. cerevisiae deletion strains, locus YDL214C, strain PRR2, stronger effect = lower value 0.937 | S. cerevisiae deletion strains, locus YDR052C, strain DBF4, stronger effect = lower value 1 | S. cerevisiae deletion strains, locus YDR054C, strain cdc34, stronger effect = lower value 0.978 | [4] 0.843 | S. cerevisiae deletion strains, locus YDR226W, strain ADK1, stronger effect = lower value 0.979 | S. cerevisiae deletion strains, locus YDR477W, strain SNF1, stronger effect = lower value 0.936 | S. cerevisiae deletion strains, locus YER123W, strain YCK3, stronger effect = lower value 0.913 | S. cerevisiae deletion strains, locus YER133W, strain GLC7, stronger effect = lower value 0.955 | S. cerevisiae deletion strains, locus YFL009W, strain cdc4, stronger effect = lower value 0.967 | S. cerevisiae deletion strains, locus YFL029C, strain CAK1, stronger effect = lower value 0.981 | S. cerevisiae deletion strains, locus YFR003C, strain YPI1, stronger effect = lower value 0.993 | S. cerevisiae deletion strains, locus YFR019W, strain FAB1, stronger effect = lower value 0.968 | S. cerevisiae deletion strains, locus YFR028C, strain CDC14, stronger effect = lower value 0.978 | S. cerevisiae deletion strains, locus YGR040W, strain KSS1, stronger effect = lower value 0.954 | S. cerevisiae deletion strains, locus YGR052W, strain FMP48, stronger effect = lower value 0.978 | [6] 0.933 | S. cerevisiae deletion strains, locus YGR092W, strain DBF2, stronger effect = lower value 0.89 | S. cerevisiae deletion strains, locus YHR079C, strain IRE1, stronger effect = lower value 0.88 | S. cerevisiae deletion strains, locus YHR082C, strain KSP1, stronger effect = lower value 0.96 | [8] 0.947 | S. cerevisiae deletion strains, locus YHR205W, strain SCH9, stronger effect = lower value 0.857 | S. cerevisiae deletion strains, locus YIL147C, strain SLN1, stronger effect = lower value 0.986 | S. cerevisiae deletion strains, locus YJL095W, strain BCK1, stronger effect = lower value 0.892 | S. cerevisiae deletion strains, locus YJL128C, strain PBS2, stronger effect = lower value 0.942 | S. cerevisiae deletion strains, locus YJL157C, strain FAR1, stronger effect = lower value 0.979 | S. cerevisiae deletion strains, locus YJR016C, strain ILV3, stronger effect = lower value 0.986 | [9] 0.993 | S. cerevisiae deletion strains, locus YJR066W, strain TOR1 (second series), stronger effect = lower value 0.974 | S. cerevisiae deletion strains, locus YJR066W, strain TOR1, stronger effect = lower value 0.891 | S. cerevisiae deletion strains, locus YKL048C, strain ELM1, stronger effect = lower value 0.963 | S. cerevisiae deletion strains, locus YKL067W, strain YNK1, stronger effect = lower value 0.925 | S. cerevisiae deletion strains, locus YKL101W, strain HSL1, stronger effect = lower value 0.911 | S. cerevisiae deletion strains, locus YKL193C, strain SDS22, stronger effect = lower value 0.988 | S. cerevisiae deletion strains, locus YKL203C, strain TOR2, stronger effect = lower value 1.02 | [11] 1.16 | [12] 0.974 | S. cerevisiae deletion strains, locus YLR133W, strain CKI1, stronger effect = lower value 0.95 | [14] 1.1 | S. cerevisiae deletion strains, locus YLR403W, strain SFP1, stronger effect = lower value 0.957 | S. cerevisiae deletion strains, locus YML070W, strain DAK1, stronger effect = lower value 0.921 | S. cerevisiae deletion strains, locus YMR001C, strain CDC5, stronger effect = lower value 0.977 | S. cerevisiae deletion strains, locus YMR205C, strain PFK2 (second series), stronger effect = lower value 0.957 | [16] 0.958 | [17] 0.963 | S. cerevisiae deletion strains, locus YMR277W, strain FCP1, stronger effect = lower value 0.962 | S. cerevisiae deletion strains, locus YNL006W, strain LST8, stronger effect = lower value 0.983 | S. cerevisiae deletion strains, locus YNL020C, strain ARK1, stronger effect = lower value 0.956 | S. cerevisiae deletion strains, locus YNL161W, strain CBK1, stronger effect = lower value 0.994 | S. cerevisiae deletion strains, locus YNL183C, strain NPR1, stronger effect = lower value 0.979 | S. cerevisiae deletion strains, locus YNL207W, strain RIO2, stronger effect = lower value 0.985 | S. cerevisiae deletion strains, locus YNL222W, strain SSU72, stronger effect = lower value 0.982 | S. cerevisiae deletion strains, locus YNL307C, strain MCK1 (second series), stronger effect = lower value 0.931 | [20] 0.982 | S. cerevisiae deletion strains, locus YOL078W, strain AVO1, stronger effect = lower value 0.982 | S. cerevisiae deletion strains, locus YOL136C, strain PFK27, stronger effect = lower value 0.908 | S. cerevisiae deletion strains, locus YOR061W, strain CKA2, stronger effect = lower value 0.965 | S. cerevisiae deletion strains, locus YOR119C, strain RIO1, stronger effect = lower value 0.958 | S. cerevisiae deletion strains, locus YOR231W, strain MKK1, stronger effect = lower value 0.853 | S. cerevisiae deletion strains, locus YOR329C, strain SCD5, stronger effect = lower value 0.992 | S. cerevisiae deletion strains, locus YPL031C, strain PHO85, stronger effect = lower value 0.941 | [23] 0.919 | S. cerevisiae deletion strains, locus YPL153C, strain RAD53, stronger effect = lower value 0.93 | S. cerevisiae deletion strains, locus YPL204W, strain HRR25, stronger effect = lower value 0.963 | S. cerevisiae deletion strains, locus YPL209C, strain IPL1, stronger effect = lower value 0.991 | [24] 1.01 | S. cerevisiae deletion strains, locus YPR025C, strain CCL1, stronger effect = lower value 0.987 | S. cerevisiae deletion strains, locus YPR106W, strain ISR1, stronger effect = lower value 0.975 | S. cerevisiae deletion strains, locus YPR111W, strain DBF20, stronger effect = lower value 0.955 | [25] 0.671 | S. cerevisiae deletion strains, strain NNK1, stronger effect = lower value 0.977 | S. cerevisiae deletion strains, strain TSCII, stronger effect = lower value 0.972

Reference: PubChem BioAssay AID1159580 (chemical genetic matrix, 2015)
